Screening data as filed in PubChem BioAssay.
HIF act = HIF pathway transcriptional activation | U2OS HRE-luciferase reporter, luminescence; normalized: DMSO 0%, desferrioxamine 100% | activation, % at 7.5 µM (by protocol) | hit rate 0.32% among 300,000 | AID 1910;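 active = mean activation of at least 10% of the iron chelator positive control signal, with at least half of replicates also reaching 10%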
PGC1a acetyl inh = lowers PGC1a acetylation signal in U2OS cells; inhibition, % at 15.6 µM; hit rate 0.17% among 350,000; AID 651687; AlphaScreen anti-acetyl-lysine; with virally co-expressed GCN5 acetyltransferase;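 active = every replicate shows inhibition of at least 40%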;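 note: 0% = neutral control wells and 100% = positive control wells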
Rce1 inh = inhibitors of yeast Ras-converting enzyme; Q03530; yeast membranes, quenched prenylated peptide cleavage fluorescence; calls only; hit rate 0.27% among 290,000; AID 2563;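 active = fall in fluorescence gain of 50% or more versus controls, with final raw signal at or below 3038400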;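 note: plate controls were neutral control wells for no effect and wells lacking membranes for full effect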
Target sequence (Q03530 whole entry, looked up): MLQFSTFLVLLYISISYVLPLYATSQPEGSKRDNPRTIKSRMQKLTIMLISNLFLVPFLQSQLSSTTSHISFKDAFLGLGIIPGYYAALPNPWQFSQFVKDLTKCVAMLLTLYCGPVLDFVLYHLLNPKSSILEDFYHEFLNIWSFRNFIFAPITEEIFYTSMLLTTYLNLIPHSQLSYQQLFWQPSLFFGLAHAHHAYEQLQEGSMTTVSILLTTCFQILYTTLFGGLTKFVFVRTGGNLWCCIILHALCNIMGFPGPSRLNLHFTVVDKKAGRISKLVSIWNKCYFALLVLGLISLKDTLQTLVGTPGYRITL
C2C12 statin = protects C2C12 myotubes from simvastatin toxicity | ATP luminescence, 48 h; scaled: DMSO 0, geranylgeraniol control 100 | rescue of ATP level, % at 7.49 µM | hit rate 0.78% among 330,000;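 active = mean ATP rescue above about 67%, or every replicate alone reaching that limit, limit read from the data, passing the limit was not always enough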;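 note: myotubes were challenged with 10 µM simvastatin during compound exposure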
AI-2 QS mod = Vibrio harveyi AI-2 quorum sensing modulation | Vibrio harveyi JMH597 AI-2 luminescence/OD600 ratio, 9 h; hits give low values; strain lacks LuxN and CqsS sensors; 0 = neutral-control median | activity change, % at 7.5 µM | hit rate 0.4% among 300,000; in the data active = activity change below about -75%, passing the limit was not always enough;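 note: luminescence divided by OD600 gain over 9 h not by final OD600 alone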
* hit, by the source's call; i = inactive; . = not tested or not shown; + = active, no number. An excerpt weighted towards active compounds, which were near 1.3% of everything screened.

SMILES	HIF act	PGC1a acetyl inh	Rce1 inh	C2C12 statin	AI-2 QS mod
CCn1c2ccccc2c2cc(/C=N/n3cn[nH]c3=S)ccc21	-1	42*	i	-7	15
O=C(N/N=C/c1cc(Br)ccc1O)c1ccncc1	34*	15	i	15	-94*
CS(=O)(=O)c1nc(S(=O)(=O)c2ccc(Cl)cc2)c(N2CCC(O)CC2)s1	0	-28	i	85*	-1
CCCC#Cc1ccc2c(c1)O[C@H](CN(C)C(=O)c1ccccc1)[C@@H](C)CN([C@H](C)CO)S2(=O)=O	.	-6	.	-51	.
CCOC(=O)c1ccc(NC(=O)C(C)N2C(=O)c3ccccc3C2=O)cc1 (configuration not stated)	0	-3	.	28	21
Cc1ccc(S(=O)(=O)c2nc(S(C)(=O)=O)sc2N2CCC(O)CC2)cc1	0	-7	i	16	49
Cc1nn(-c2ccccn2)c2c1-c1nc(N3CCOCC3)ncc1CC2	0	-2	i	.	-13
O=C(NCc1cccc(Cl)c1)c1cnn2c1NC(c1ccco1)CC2C(F)(F)F (configuration not stated)	0	-6	i	24	2
O=C(CN1CCN(CCOCCO)CC1)N1c2ccccc2Sc2ccc(Cl)cc21	1	-11	i	108*	14
COCC(=O)N[C@@H]1CC[C@@H](CC(=O)NCc2ccccc2OC)O[C@@H]1CO	.	38	.	8	.
CC(=O)c1ccc(N2C(=NC(=O)COc3ccccc3)SC3CS(=O)(=O)CC32)cc1 (configuration not stated)	473*	12	i	5	3
CCOc1ccc(CCNC(=O)COC(=O)Cn2nc(C)c([N+](=O)[O-])c2C)cc1OCC	13*	-2	i	11	30
CC(=O)c1cccc(NC(=O)Nc2cccnc2)c1	3	50*	i	81*	-5
COc1ccc2c3c(n(C)c2c1)[C@H](CO)N(C(=O)Cc1ccccn1)CC31CCN(Cc2ccccn2)CC1	.	5	.	.	.
COc1ccc(C(=O)NCCc2nc3cc([N+](=O)[O-])ccc3n2C)cc1	26*	-3	i	-10	17
COc1cccc(CNC(=O)CSc2nnc3c(n2)[nH]c2ccc(F)cc23)c1	0	.	i	-39	-6
C=C(C)CSc1cc(C)nc2c(-c3ccccc3)c(C)nn12	1	4	+	-29	12
CCCC#Cc1ccc([C@@H]2[C@@H](CO)N3C(=O)CN(C(=O)c4ccc(F)cc4)C[C@H]23)cc1	.	-12	.	.	.
CCOC(=O)COc1ccccc1/C=C\[N+](=O)[O-]	-6	.	i	.	-90*
COc1cc2c(cc1OC)C(C)N(C(=O)c1ccc(Cl)c(S(=O)(=O)N3CCCCC3)c1)CC2 (configuration not stated)	0	-8	i	2	28
Cc1c(Cl)cccc1NC(=O)CNC(=O)Cc1n[nH]c(=O)c2ccccc12	.	-3	.	110*	.
O=C(Nc1ncccn1)c1ccc([N+](=O)[O-])cc1	0	-10	+	.	16
CC1CCN(S(=O)(=O)c2ccc3ccccc3c2)CC1	-1	-21	i	153*	42
Cc1noc(C)c1S(=O)(=O)Nc1ccc2c(c1)CC(=O)N([C@H](C)CO)C[C@H](C)[C@H](CN(C)S(=O)(=O)c1ccccc1)O2	.	6	.	12	.
Cn1c(=O)c(=O)n(C)c2cc(N3CCOCC3)c(NS(=O)(=O)c3ccc([N+](=O)[O-])cc3)cc21	0	6	i	109*	11
SMILES	HIF act	PGC1a acetyl inh	Rce1 inh	C2C12 statin	AI-2 QS mod
CNC[C@H]1Oc2ncc(C3=CCCC3)cc2C(=O)N([C@@H](C)CO)C[C@H]1C	.	2	.	18	.
O=C1C2C3C=CC(C4CC34)C2C(=O)N1/N=C/c1ccc([N+](=O)[O-])s1 (configuration not stated)	1	.	i	.	19
O=C(Nc1ccccc1F)N1CC(=O)N2[C@H](CO)[C@H](c3ccc(C#CC4CCCC4)cc3)[C@H]2C1	.	2	.	.	.
CC1(OC(=O)c2cccs2)C(=O)C=C2C=C(C3CC3)OC=C2C1=O (configuration not stated)	112*	-7	i	3	30
CCCCCCCCC(NC(=O)c1ccc(C#N)cc1)C(=O)NCCC (configuration not stated)	.	-6	.	159*	.
COc1cccc(S(=O)(=O)Nc2ccc3c(c2)OC[C@@H](C)N(Cc2ccccc2F)C[C@@H](C)[C@H](OC)CN(C)C3=O)c1	.	16	.	59	.
COc1ccc(CN(C)C[C@@H]2OCCCC[C@H](C)Oc3ccc(NC(=O)c4ccncc4)cc3C(=O)N([C@@H](C)CO)C[C@H]2C)cc1	.	8	.	.	.
O=C(c1cc(COc2cccc3cccnc23)on1)N1CCC[C@H]1CO	.	-1	.	5	.
